PubChem BioAssay AID493185 (National Center for Advancing Translational Sciences (NCATS), 2011)
Active and inactive are the calls of the source. Where a call stands in place of a potency, no number is given. The call rests on the fitted dose curve; in most records, active means well fitted activation curve with a large enough effect; inconclusive means small, poorly fitted or top-dose-only effect; inactive means no such curve, though single readings can be large or run the other way.

assay: Counterscreen for Identifying a Potential Treatment of Ataxia-Telangiectasia: Hit Validation; conditions: cell-free AlphaLISA/AlphaScreen artifact counterscreen, PBS only, no cells; series mostly up to 76.9 µM
Description: NIH Chemical Genomics Center [NCGC]
NIH Molecular Libraries Probe Centers Network [MLPCN]
Assay Submitter (PI): Wei Zheng and Yosef Shiloh
Ataxia-telangiectasia (A-T) is a devastating and progressive disease for which, there is no cure. Although A-T is a multisystem disease, it is stereotyped characterized by its neurological symptoms such as truncal ataxia, due to cerebellar cortical degeneration of the Purkinje and granule cells. Other symptoms of A-T are telangiectasias (dilated blood vessels), primary immunodeficiency, marked sensitivity to ionizing radiation (IR), chromosomal instability and predisposition to cancer.
The underlying genetic cause of A-T is null mutations in the ATM (A-T mutated) gene. ATM is a nuclear serine/threonine kinase that functions as a master regulator of the cellular responses to double strand breaks (DSBs) in the DNA. Upon activation by DSBs, ATM phosphorylates a plethora of downstream targets, including KAP-1 on […]. KAP-1 phosphorylation occurs shortly in response to DSBs and mediates global chromatin relaxation, which facilitates DSB repair. To screen for small molecules that will compensate for the loss of ATM in cells derived from A-T patients, we monitored KAP-1 phosphorylation as a readout for ATM-like activity using an AlphaLISA assay.
3. Library compounds, 23 nl, 76.7 - 0.61uM dilution series final concentration
4. Incubation, 60 min, 37C, 5% CO2, 95% humidity
6. Incubation, 30 min, 37C, 5% CO2, 95% humidity
7. Reagent, 1 ul, Premixed detection reagents and lysis buffer
8. Reagent, 1 ul, 0.6% Antifoam A
9. Incubation, 6 hr, 25C, 95% humidity
10. Readout, EnVision, EnVision plate reader. AlphaScreen 1536-well protocol
PBS was dispensed into medium-binding white solid-bottom tissue culture treated Kalypsys plates with a Multidrop dispenser. Detection reagent and lysis buffer was 3.75nM Rab-a-pKAP1 antibody bound to 75 ng/ul AlphaScreen SA donor bead, 3.75 nM Biot-M-a-KAP1 antibody bound to AlphaLISA protein A acceptor bead, 0.5x protease inhibitor cocktail and 0.25x PerkinElmer lysis buffer. EnVision protocol for 1536-well AlphaScreen read (30ms excitation, 100ms read), about 10 min/plate. This assay is similar to the primary screen but is without cells. It aims to identify artifacts of the assay platform and unspecific hits.
Potency means the concentration at half of the fitted maximal effect.

| Compound | Potency |
| --- | --- |
| COc1cc(/C=C2\SC(=S)N(C(C(=O)O)c3ccccc3)C2=O)ccc1O (stereo not given) | inactive |
| CC(=O)c1ccc([N+](=O)[O-])c(CS(=O)(=O)c2ccc(Cl)cc2)c1 | inactive |
| S=c1[nH]nc(COc2ccccc2)n1/N=C/c1ccccc1Cl | inactive |
| CCOC(=O)C1=C(C)N(c2ccc(OC)cc2)C(=O)/C1=C\c1ccc(O)c(OCC)c1 | inactive |
| N#Cc1c2c(c(-n3cnc4ccccc43)n3c1nc1ccccc13)CCC2 | inactive |
| Cc1nc2sc(C(N)=O)c(N)c2c2c1CCCC2 | inactive |
| CN(C)S(=O)(=O)c1ccc(NC(=O)c2ccc([N+](=O)[O-])cc2)cc1 | inactive |
| CCCN1CN(c2ccccc2)C(=S)N(c2ccccc2)C1 | inactive |
| CCOc1cc(/C=C/c2nc3ccccc3c(=O)[nH]2)ccc1O | inactive |
| O=C(NCCCN1CCOCC1)c1ccc2c(c1)N(Cc1cccc(F)c1)C(=O)c1ccccc1S2 | inactive |
| CCN1C/C(=C/c2sccc2C)c2nc3ccccc3c(C(=O)O)c2C1 | inactive |
| CCc1ccc(NC(=O)N[C@H](C(=O)O)C(C)CC)cc1 (stereo not given in full) | inactive |
| Cc1ccc(OC(=O)c2cc(C)nn2C(C)(C)C)cc1 | inactive |
| COc1ccc(CNC(=O)COc2cccnc2[N+](=O)[O-])cc1OC | inactive |
| CCS(=O)(=O)N1Cc2ccccc2CC1C(=O)Nc1cccc(OC)c1 (stereo not given) | inactive |
| CC(Oc1ccccc1)C(=O)Nc1cccc(NC(=O)c2ccco2)c1 (stereo not given) | inactive |
| CCOC(=O)c1cccc(N2C(=O)C3C4C=CC(CC4)C3C2=O)c1 (stereo not given) | inactive |
| CCN1CCN(c2oc(COc3ccc(Cl)cc3)nc2C#N)CC1 | inactive |
| CC1=NOC2(C1)N(C)c1ccccc1C2(C)C (stereo not given) | inactive |
| COc1ccc(NS(=O)(=O)c2ccc(N3CC(O)=C(c4ccccc4)C3=N)cc2)cc1 | inactive |

| Compound | Potency |
| --- | --- |
| Cc1ccnc(NC(=O)c2ccccc2NC(=O)c2ccccc2)c1 | inactive |
| Cc1nn(CC(=O)N(C)Cc2ccc(F)cc2)c(C)c1[N+](=O)[O-] | inactive |
| CN(C)c1ccc2nc3ccc(=[N+](C)C)cc-3sc2c1 | 11.6 µM (active) |
| COc1ccc(-c2cc(C(F)(F)F)c(C#N)c(SCC(=O)O)n2)cc1OC | inactive |
| N=c1ccn(Cc2ccc([N+](=O)[O-])cc2)cc1 | inactive |
| Cc1nc(SCC(=O)Nc2cc(C(N)=O)cc(C(N)=O)c2)c2c(C)c(C)sc2n1 | 51.9 µM (active) |
| Cc1c(Cc2ccccc2)c(NCCCO)n2c(nc3ccccc32)c1C#N | inactive |
| COc1ccc(CCNC2=NCCS2)cc1OC | inactive |
| CCCc1ccc(S(=O)(=O)Nc2ccc(C)c(NS(C)(=O)=O)c2)cc1 | inactive |
| CCN1CCN(CC(=O)Nc2ccc(C(C)=O)cc2)CC1 | inactive |
| C=CCOC(=O)C1=C[C@H](c2coc3ccccc3c2=O)C[C@H](OCc2ccc(CO)cc2)O1 | inactive |
| COc1cccc(CN2CCN(Cc3cc(OC)c(OC)cc3OC)CC2)c1 | inactive |
| O=C(CN1CCN(Cc2ccccc2)CC1)Nc1ccc(Cl)cc1 | inactive |
| COC(=O)CCc1c(C)c(C(=O)c2cc(OC)c(OC)c(OC)c2)c2ccccn12 | inactive |
| O=c1c2cc(Br)ccc2nc(-c2ccccc2)n1O | inactive |
| S=c1[nH]nc(Cn2c(-c3ccccn3)nc3ccccc32)n1-c1ccc2c(c1)OCCO2 | inactive |
| Cn1c(=O)oc2cc(S(=O)(=O)N3CCc4ccccc43)ccc21 | inactive |
| CCS(=O)(=O)c1ccc(C(=O)Nc2ccccc2)c(Cl)c1Cl | inactive |
| COc1ccc(Nc2cc3n(c(=O)n2)CCc2cc(OC)c(OC)cc2-3)cc1 | inactive |
| CCC(C)Nc1nc(N)c([N+](=O)[O-])c(NCCO)n1 (stereo not given) | inactive |
